# About 64,000 (15%) of roughly 420,000 compounds were called active. About 27% were inconclusive and are not listed. Calls follow the shape of the dose curve; as a rule, active = well fitted inhibition curve with a large enough effect; inconclusive = small, poorly fitted or top-dose-only effect; inactive = flat fitted curve, though single readings scatter. Only a sample is shown. A call without a number means that no potency is given here.
# Test: qHTS for Inhibitors of human tyrosyl-DNA phosphodiesterase 1 (TDP1): qHTS in cells in absence of CPT; also: nearly all actives have a fitted effect of over 55% in size
# Details: DT40 Tdp1-/- hTDP1 cells, no CPT, ATP luminescence, 48 h; activity change, negative = growth inhibition: at 46.2 µM (top of the series)
# Outline: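 Readout: luminescence from CellTiter-Glo after 30 min in the dark at RT. Cells: DT40 Tdp1-/- with stable hTDP1, 400/well. Exposure: compounds alone, ≥48 hr, 37 °C.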
# Potency is read from the fitted curve at half-maximal effect.
row,SMILES,Potency
1,Cc1cc(Br)ccc1SCC(=O)OCC(=O)NCc1ccc2c(c1)OCO2,inactive
2,c1ccc(-c2nnc3n2NC(c2ccc4c(c2)OCO4)S3)cc1 (configuration not stated),inactive
3,FC(F)(F)C1CCCN(c2nsc3ccccc23)C1 (configuration not stated),2.59 µM (active)
4,O=C(Nc1ccc2c(c1)[C@@H]1C[C@@H](CC(=O)N3CCCCC3)O[C@@H](CO)[C@@H]1O2)NC1CCCCC1,inactive
5,Cc1c(NC(=O)Nc2cccc([N+](=O)[O-])c2)c(=O)n(-c2ccccc2)n1C,inactive
6,O=C(/C=C/c1ccc(Cl)c([N+](=O)[O-])c1)c1ccc(O)cc1,4.61 µM (active)
7,COc1cc(C2C(C(=O)Nc3ccc(F)cc3)=C(C)Nc3nc(CCCO)nn32)cc(OC)c1OC (configuration not stated),inactive
8,COc1cc(C(=O)NC2CCN(Cc3ccccc3)CC2)cc(Cl)c1OC(C)C,20.6 µM (active)
9,CC(OC(=O)c1ccc(NS(=O)(=O)c2ccc3[nH]c(=O)[nH]c3c2)cc1)C(=O)Nc1cccc(Cl)c1Cl (configuration not stated),inactive
10,O=C(CCNC(=O)c1ccc(Br)cc1)NCC(c1ccco1)N1CCCCC1 (configuration not stated),inactive
11,CS(=O)(=O)c1ccc2nc(NC(=O)c3ccc(Cl)nc3)sc2c1,inactive
12,COc1ccc(OC)c(/C=N/NC(=O)c2ccc[n+](CC(=O)c3ccccc3)c2)c1,inactive
13,Cc1cccc(C)c1NC(=S)N1CCCCCC1,inactive
14,C=CCn1c(SCC(=O)NC23CC4CC(CC(C4)C2)C3)nc(O)cc1=O,inactive
15,CCCNC(=O)C1(C)CCN1C(=O)Cc1ccc(-c2ccccc2)cc1 (configuration not stated),9.2 µM (active)
16,CC(C)NS(=O)(=O)c1ccc(OCC(=O)Nc2ccc3c(c2)OCCO3)cc1,inactive
17,COC(=O)[C@H](C(C)C)n1c(C)c(C(C)=O)c(C(C)=O)c1C,inactive
18,CCOC(=O)C1CCN(CCC(=O)Nc2cccc(C)c2)CC1,inactive
19,CCOc1ccc(N2C(=O)CSC2=NC#N)cc1,inactive
20,O=C(c1ccccc1)c1cccn1CC(=O)N1CCN(c2ccc(F)cc2)CC1,inactive
21,CC(=O)c1c(C)[nH]c(C(=O)OCC(=O)Nc2c(C)cccc2C)c1C,13 µM (active)
22,O=C(Oc1cccc(NC2=NS(=O)(=O)c3ccccc32)c1)c1ccncc1,inactive
23,Cc1nnc(SCC(=O)NCc2ccccc2)s1,inactive
24,Cc1nc(N2CCOCC2)nc2c1CCCC2,inactive

row,SMILES,Potency
1,Cc1c(C(=O)NCCN(C)C)oc2ccc(S(=O)(=O)N3CCCC3)cc12,inactive
2,O=C(CCN1C(=O)/C(=C/c2cccs2)SC1=S)NNC(=O)c1cccc(O)c1,inactive
3,CN(C(=O)COC(=O)Cn1cnc2c1c(=O)n(C)c(=O)n2C)C1(C#N)CCCCC1,inactive
4,CC(=O)NC1C(Oc2ccc(C=O)cc2)OC(COC(C)=O)C(OC(C)=O)C1OC(C)=O (configuration not stated),inactive
5,Cc1ccc(N=C2NC(=O)c3cccc([N+](=O)[O-])c32)cc1,inactive
6,COCCNc1ncnc2c1ncn2[C@H]1CN(Cc2ccc(OC)cc2)C[C@@H](CO)O1,inactive
7,CCOc1ccc(CNC(=O)Cn2cc3c(n2)-c2c(oc(C(=O)N4CCCC4)c2C)CC3)cc1,20.6 µM (active)
8,COc1ccc(CNc2ncnc3ccccc23)cc1,0.651 µM (active)
9,CC(=O)c1c(N2CCOCC2)nc(=S)n(-c2cc(C)ccc2C)c1C,inactive
10,NS(=O)(=O)c1ccc(NC(=O)COC(=O)c2c3c(nc4ccccc24)/C(=C\c2ccc4c(c2)OCO4)CCC3)cc1,13 µM (active)
11,CC(C)C[C@@H](CO)N1CCN(Cc2ccc(O)cc2)CCC1=O,inactive
12,CC1(C)OC[C@@H](COC(=O)CCc2ccc(OC[C@@H](O)CNCCNC(=O)N3CCOCC3)cc2)O1,inactive
13,CCCSc1nc2c(c(=O)[nH]c(=O)n2C)n1CCc1ccccc1,inactive
14,O=C(O)CCCCc1nc2ccccc2s1,inactive
15,Cc1ccc(S(=O)(=O)c2c[nH]c3ccc(Cl)cc3c2=O)cc1,inactive
16,CCc1cc(CNC(=O)CC2C(=O)NCCN2CC2CCCCC2)on1 (configuration not stated),inactive
17,CC(C)C[C@H]1CNC(=S)N1C[C@H]1CCCN1C[C@H](Cc1ccc(O)cc1)N1C[C@H](Cc2ccc(O)cc2)N(CC2CCCCC2)C1=S,25.9 µM (active)
18,Cc1ccc(C(C(=O)NC2CCCC2)N(Cc2ccco2)C(=O)CCC(=O)Nc2ccccn2)cc1 (configuration not stated),16.4 µM (active)
19,CC1CCCCN1S(=O)(=O)c1ccc(F)c(C(=O)Nc2ccccc2C(F)(F)F)c1 (configuration not stated),18.4 µM (active)
20,Cc1nc(C(F)(F)F)ccc1C(=O)N1CCC1(C)C(=O)NS(=O)(=O)c1ccc(F)cc1F (configuration not stated),inactive
21,NNC(=O)c1nnn(-c2nonc2N)c1CN1CCCC1,inactive
22,CCCCCCCNc1nc(Cl)nc(NCCO)n1,inactive
23,CCOc1cc(/C=N/NC(=O)c2c(C)nc3ccc(Cl)cn23)ccc1O,8.2 µM (active)
24,O=C(Nc1cccnc1Cl)c1cc(-c2cccc(Cl)c2)on1,inactive

row,SMILES,Potency
1,C=CCCC(=O)Nc1nc(C)c(-c2csc(Nc3ccc(Cl)cc3)n2)s1,13 µM (active)
2,CC(=O)Nc1ccc(NC(=O)CSc2nnc(C3CC3)n2-c2ccccc2)cc1,inactive
3,O=C(Cn1ncc2c3ccccc3n(Cc3ccccc3)c2c1=O)NCc1ccccn1,inactive
4,O=C(CSc1ncccn1)N1CCCC1,inactive
5,CCCC(C(=O)n1nc(C)cc1C)C(NS(=O)(=O)c1ccc(C)cc1)c1ccccc1 (configuration not stated),23.1 µM (active)
6,COc1ccc(C(=O)Nc2c(N)nc(SCC(=O)N3CCC(C)CC3)[nH]c2=O)cc1OC,inactive
7,O=C(Nc1ccc(F)cc1)c1cccnc1N1CCOCC1,inactive
8,COc1ccccc1-c1cc(C(F)(F)F)nc(S(=O)(=O)CCCC(=O)Nc2cc(C)ccc2O)n1,inactive
9,O=C(CN1C(=O)c2ccccc2C1=O)NCc1ccc(C(=O)O)cc1,inactive
10,COc1ccc(OC)c(C2C3=C(N=c4s/c(=C\c5cccc(O)c5)c(=O)n42)c2ccccc2CC3)c1 (configuration not stated),25.9 µM (active)
11,Cc1cc(C(=O)NC2CCN(Cc3ccccc3)CC2)n[nH]1,inactive
12,COc1ccc(OC)c(CCNC(=O)CCn2ccc3cc(S(=O)(=O)N4CCCC4)ccc32)c1,inactive
13,O=C(c1ccco1)N1CCN(C(=O)C2c3ccccc3Oc3ccccc32)CC1,inactive
14,O=C(Nc1ccc(NC(=O)c2cccs2)cn1)c1ccco1,inactive
15,CCOc1ccccc1NC(=O)c1cccnc1,inactive
16,CN(C)S(=O)(=O)N1CCN(c2ccc([N+](=O)[O-])cc2)CC1,inactive
17,CCOC(=O)CCCN1CC(O)=C(c2nc3ccccc3s2)C1=N,inactive
18,CNS(=O)(=O)c1cnccc1N1CCN(c2cccc(C)c2)CC1,inactive
19,Cc1ccc(S(=O)(=O)N(C)C)cc1NC(=O)COC(=O)C1COc2ccccc2O1 (configuration not stated),inactive
20,CCOc1ccc(CNC(=O)c2ccc3c(c2)nnn3C2CCCC2)cc1,inactive
21,Cc1ccc(SCC(=O)c2sc(-c3ccccc3)nc2C)cc1,inactive
22,O=C(CSc1nc2[nH]ncc2c(=O)[nH]1)Nc1ccc(F)cc1,inactive
23,Nc1ccc(S(=O)(=O)NC(=O)c2ccccc2)cc1,inactive
24,CC1CC(C)CN(c2oc(-c3ccc(OCc4ccc(Cl)cc4)cc3)nc2C#N)C1 (configuration not stated),inactive

# Reference: PubChem BioAssay AID686978 (National Center for Advancing Translational Sciences (NCATS), 2013)
